HT1080 IDH1KD tx – HT-1080 IDH1 knockdown cell toxicity (counter line); 360,000 tested, 2% active; HT-1080 IDH1 knockdown viability, ATP luminescence, 48 h; Potency, µM (series often up to 46.1 µM), for the others: top-dose activity, negative = toxicity, hits mostly cytotoxic;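 further: potency means the concentration at half of the fitted maximal effect; 0% = DMSO wells and -100% = cell-free medium wells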
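Assay cells: HT-1080 with IDH1 knockdown, 750 per well, RPMI/5% FBS. Exposure: 48 h at 37 °C following 2 h pre-incubation. Read: CellTiter-Glo luminescence; fitted concentration-response, curve class assigned.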
DT40 TDP1 no CPT – qHTS for Inhibitors of human tyrosyl-DNA phosphodiesterase 1 (TDP1): qHTS in cells in absence of CPT; DT40 Tdp1-/- hTDP1 cells, no CPT, ATP luminescence, 48 h; Potency, µM (highest dose often 46.2 µM), without a hit: at the highest dose activity change, negative = growth inhibition, most hits filed as inhibitors; 420,000 tested, 15% active; further: potency means the concentration at half of the fitted maximal effect; nearly all actives have a fitted effect of over 55% in size
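Chicken DT40 Tdp1-/- cells stably complemented with human TDP1 were seeded at 400 cells/well with DMSO in place of 20 nM camptothecin. After compound pinning, cells grew at least 48 hr at 37 °C; viability read by CellTiter-Glo luminescence.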
DT40 TDP1 CPT – DT40-hTDP1 cell growth loss with CPT; chicken DT40 Tdp1-/-;hTDP1 cells + 20 nM CPT, ATP luminescence, 48 h; Potency, µM (highest dose often 46.2 µM), inactives show top-dose activity change, negative = growth inhibition, usual class: inhibitors; 420,000 tested, 12% active; further: potency means the concentration at half of the fitted maximal effect; nearly all actives have a fitted effect of over 55% in size
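Chicken DT40 Tdp1-/- cells stably complemented with human TDP1 were seeded at 400 cells/well in medium containing 20 nM camptothecin, exposed to pin-transferred compounds, and grown at 37 °C for at least 48 hr. Viability was read as ATP luminescence.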
HT1080NT lethal – kills 2HG-producing HT-1080-NT fibrosarcoma cells. HT-1080-NT fibrosarcoma viability, CellTiter-Glo ATP luminescence, 48 h. Potency, µM (highest dose often 46.1 µM), without a hit: top-dose activity, negative = less viability, hits mostly cytotoxic. 360,000 tested, 1.6% active. AID 686970;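 further: NT is the 2HG producing partner of a matched IDH1 knockdown line; potency means the concentration at half of the fitted maximal effect; 0% = DMSO-treated cells and -100% = media-only wells without cells; nearly all actives have a fitted effect of over 55% in size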
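HT-1080-NT; 750 cells/well; 5% FBS RPMI; 48 h compound, 37 degrees C; CellTiter-Glo luminescence; curve fitting and curve-class assignment.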
IL-1B inflam inh – inflammasome signaling inhibition, IL-1 beta readout | THP-1 LPS/ATP IL-1B secretion, AlphaLISA, 16 h; active compounds read low | AID 743279 | activity change, % at 57.5 µM | 360,000 tested, 4.7% active; in the data active means activity change below about -50%; inconclusive means mostly about -30% to -49%
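THP-1 cells pretreated 1 hr with compounds (up to 57.5 uM final), then stimulated with LPS (250 ng/mL final) plus ATP (1.25 mM final); secreted IL-1B measured by AlphaLISA after 16 hr, decreased signal indicating inhibition.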
ELG1 repair inh – blocks ELG1-dependent DNA repair in HEK293T cells; 330,000 tested, 2.3% active; HEK293T ELG1-luciferase reporter, luminescence, 16 h; DNA damage induced by 5-fluorouridine; Potency, µM (doses to about 46.1 µM), inactives show at the top dose activity change, negative = inhibition, usual class: inhibitors; further: potency means the concentration at half of the fitted maximal effect; nearly all actives have a fitted effect of over 55% in size
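Step one: seed 2,000 cells per well. Step two: pin-transfer compound or DMSO alongside 5-fluorouridine. Step three: incubate 16 hr, 37 °C, 5% CO2. Step four: add ONE-Glo, wait 30 min, read luminescence.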
Starred values were filed as active, the others as inactive; ? = inconclusive; · = no result given; [ ] = remark or other dose. Hits are enriched below; roughly 19% of the tested compounds scored in any of these assays. Unless noted, the call rests on the fitted dose curve; in most records, active means well fitted curve in the direction sought with a large enough effect; inconclusive means small, poorly fitted or top-dose-only effect, or another doubt; inactive means no such curve, though single readings can be large; an effect the other way counts as inactive or inconclusive. Unless noted, on the % scale 0 is the no-effect control and ±100 the full control effect.

SMILES	HT1080 IDH1KD tx	DT40 TDP1 no CPT	DT40 TDP1 CPT	HT1080NT lethal	IL-1B inflam inh	ELG1 repair inh
O=C1c2ccccc2C(=Nc2ccccc2)C1c1cccc(Br)c1 (stereo unspecified)	-18.5%	?	10.3µM*	-3.3%[9.24 µM]	54.4	0.0%
O=C(CSc1n[nH]c(-c2cccs2)n1)NCc1ccc2c(c1)OCO2	2.9%	-13.6%	-1.1%	2.9%	28.2	2.5%
Cc1cc(C)n(CC(C)NCc2cn[nH]c2-c2cccc3ccccc23)n1 (stereo unspecified)	-8.8%	18.4µM*	?	1.5%	-10.4	3.7%
Nc1c(C(=O)Nc2ccc3c(c2)OCCO3)nnn1Cc1ccc(Cl)cc1	-6.7%	-21.8%	-16.7%	-16.9%	4.0	?
CCCCCCN(C(=O)CCCCCN1C(=O)NC(c2cccc([N+](=O)[O-])c2)C(C(=O)OCc2ccccc2)=C1C)C(C(=O)NCCCC)c1ccc(OCC(=O)OC)c(C(=O)OC)c1 (stereo unspecified)	·	·	·	·	·	-0.4%
CN(C)S(=O)(=O)c1cccc(NC(=S)Nc2cc(Cl)cc(Cl)c2)c1	4.9%	23.1µM*	25.9µM*	5.9%	-70.4*	?
Cc1ccc(NC(=O)CN(c2ccc(Cl)cc2)S(=O)(=O)c2cc([N+](=O)[O-])ccc2Cl)cc1	-19.8%	23.1µM*	?	-18.1%	-98.6*	-23.0%
NC(=O)CC(NC(=O)c1ccccc1)c1ccc(N2CCCCCC2)c([N+](=O)[O-])c1 (stereo unspecified)	-0.5%	11.6µM*	?	-19.6%	12.5	7.4%
C=CCn1c(SCC(=O)NCc2ccc3c(c2)OCO3)nc2scc(-c3ccc(F)cc3)c2c1=O	-25.1%	?	?	-18.9%	1.7	14.6µM*
COc1cccc(-c2cnc(C(O)c3c(C)cccc3C)[nH]2)c1 (stereo unspecified)	6.2%	?	?	4.6%	13.0	·
S=C1NC[C@H](c2ccccc2)N1CC1CCCCC1	6.6%	23.1µM*	20.6µM*	-0.6%	-4.9	-13.3%
Cc1c(C(=O)OCC(=O)c2c(N)n(CC(C)C)c(=O)n(C)c2=O)oc2ccccc12	-22.5%	23.1µM*	?	-18.0%	-5.1	10.3µM*
COCCN1CCN(C(=O)c2ccc3c(c2)S(=O)(=O)c2ccccc2C3=O)CC1	-0.3%	·	-5.7%	2.7%	-4.5	·
COC(=O)c1cc2c(C)[nH]c(C)c2cc(C(=O)OC)c1=O	1.0%	6.51µM*	7.31µM*	-0.1%	-19.1	-1.4%
O=C(NCc1ccncc1)[C@@H]1CCCN1C(=O)[C@H]1CCCN1C(=O)c1cccc2ccccc12	5.0%	-29.7%	0.0%	4.4%	69.0	·
Cc1nc2ccc(NC(=O)N3CCCCC3)cc2nc1C	11.4%	-18.6%	-1.9%	6.0%	-5.5	?
CS(=O)(=O)N1N=C(c2ccc(Br)cc2)CC1c1ccc2c(c1)OCO2 (stereo unspecified)	10.4%	?	?	16.7%	4.8	?
Cc1ccccc1Nc1c(-c2cccnc2)nc2cccc(C)n12	-0.3%	20.6µM*	?	-12.4%	3.0	?
Cc1c(C(=O)Nc2cccc(C(F)(F)F)c2)sc2nc3n(c(=O)c12)CCCC3	·	8.2µM*	10.3µM*	·	·	·
COc1ccc2nc(NC(=O)C3CCCN(S(=O)(=O)c4cccc5nonc45)C3)sc2c1 (stereo unspecified)	-7.8%	?	?	-5.5%	-52.7*	25.9µM*
Cc1oc2ccc(O)c(CN3CCN(Cc4ccccc4)CC3)c2c1C(=O)Nc1ccccc1	·	?	23.1µM*	·	·	·
O=C(Nc1ccsc1C(=O)NC1CCCCC1)c1ccccc1	-20.8%	20.6µM*	?	-22.5%	0.3	-12.4%
CCN(C(=O)CN1C(=O)S/C(=C\c2cccc(Cl)c2)C1=O)C1CCS(=O)(=O)C1 (stereo unspecified)	8.7%	2.5%	-13.5%	4.6%	0.0	-0.3%
CCN(CCO)c1ccc(NC(=S)Nc2cccc(S(=O)(=O)N(C)C)c2)cc1	?	?	-12.9%	-2.8%	28.7	?
Cc1nn(Cc2ccc([N+](=O)[O-])cc2)c(=O)n1-c1ccccc1	-15.7%	-7.9%	-10.1%	-7.4%	6.4	10.2%
CCOC(=O)c1cc([N+](=O)[O-])cc([N+](=O)[O-])c1Sc1ncnc2nc[nH]c12	4.61µM*	2.59µM*	1.84µM*	4.61µM*	-100.1*	·
CCC1CCCCN1C(=O)c1ccc2c(c1)C(=O)N(c1ccc(C)cc1)C2=O (stereo unspecified)	-0.1%	5.8%	4.5%	7.6%	13.5	2.4%
